Test results reported in PubChem BioAssay (NCI).
Compounds without any hit were thinned out: in the full panel of roughly 79,000, 15% have a hit. Active and inactive are the calls of the source. Cut-off read from the data, not from the text of the source: active = growth inhibition above about 70%; inactive = the rest.

Tests used:
[1] = NCI Yeast Anticancer Drug Screen. Data for the rad50 strain (AID 155);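 note: 0% = growth of vehicle-only cultures of the same strain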; settings: S. cerevisiae rad50 strain growth inhibition; at 50.0 µM; stronger effect = higher value
In short: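 Yeast carrying a defined DNA repair defect were exposed to test compounds, and growth was compared with vehicle-treated controls to give percent inhibition.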

[2] = NCI Yeast Anticancer Drug Screen. Data for the mec2-1 strain (AID 157); settings: S. cerevisiae mec2-1 strain, at 50.0 µM, stronger effect = higher value
In short: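 Compounds were applied to mec2-1 yeast cells. Their growth was then compared with that of vehicle-treated cultures to give growth inhibition.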

[3] = NCI Yeast Anticancer Drug Screen. Data for the sgs1 mgt1 strain (AID 161);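 note: 0% = growth of cultures given vehicle only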; settings: S. cerevisiae sgs1 mgt1 strain, at 50.0 µM, stronger effect = higher value
In short: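 Percent growth inhibition was derived by comparing compound-exposed mutant yeast with vehicle-exposed cultures. The strain carries alterations in DNA damage repair.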

[4] = NCI Yeast Anticancer Drug Screen. Data for the cln2 rad14 strain (AID 165);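 note: 0% = growth equal to vehicle treated cultures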; settings: S. cerevisiae cln2 rad14 strain, at 50.0 µM, stronger effect = higher value
In short: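 Strain: cln2 rad14 yeast, altered in cell cycle control and DNA damage repair. Read-out: growth inhibition vs vehicle.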

[5] = NCI Yeast Anticancer Drug Screen. Data for the bub3 strain (AID 167); settings: S. cerevisiae bub3 mutant strain, at 50.0 µM, stronger effect = higher value
In short: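 Compounds were applied to a genetically altered yeast strain carrying a cell-cycle control defect. Growth inhibition was scored against vehicle-treated controls.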

[6] = NCI Yeast Anticancer Drug Screen. Data for the mlh1 rad18 strain (AID 175); settings: S. cerevisiae mlh1 rad18 strain growth inhibition; at 50.0 µM; stronger effect = higher value
In short: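 A repair-deficient yeast strain is exposed to test compound, and growth is scored relative to vehicle-treated controls.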

Measured: growth inhibition

COc1ccc(OC)c(NC(=O)CCCC(=O)C(C#N)c2ccccc2C)c1 (configuration not stated)
inactive: [1] 13.1% | [2] -4.9% | [3] -3.15% | [4] 11.2% | [5] 0.2% | [6] 2.05%

Nc1nc(N)c(N)c(Nc2ccc(Cl)cc2)n1
inactive: [1] 27.5% | [2] 22.3% | [3] 9% | [4] 21.4% | [5] -1.95% | [6] 2.5%

Cc1cc([N+](=O)[O-])ccc1NS(=O)(=O)c1ccccc1
inactive: [1] 24.9% | [2] 39.5% | [3] 42.9% | [4] 15.5% | [5] 18.1% | [6] 36.6%

COc1ccc(Nc2nnc(-c3nsc4ccccc34)s2)cc1
inactive: [1] -2.5% | [2] -28.4% | [3] -37.9% | [4] 22.2% | [5] -27.9% | [6] -24.9%

CC(CCC(=O)O)[C@H]1CCC2[C@@H]3C(=O)C[C@@H]4CC(O)CC[C@]4(C)C3CC[C@@]21C (some centres not stated)
inactive: [1] 38.8% | [2] 18.1% | [3] 41.5% | [4] 35.8% | [5] 19.9% | [6] 23.1%

CCOC(=O)NC(Nc1cc(Cl)ccc1OC)(C(F)(F)F)C(F)(F)F
inactive: [1] 2.5% | [2] -10.5% | [3] -26.1% | [4] 9.65% | [5] 6.85% | [6] -5.2%

Cc1cc(S(=O)(=O)Nc2nnc3cc(C(F)(F)F)cc(C)n23)c(S)cc1Cl
inactive: [1] -19.6% | [2] -26.8% | [3] -38.1% | [4] -15.8% | [5] -19.9% | [6] -14.2%

CCCCCC(=O)Nc1ccccc1
inactive: [1] 4.95% | [2] -6.3% | [3] 1.7% | [4] -29.4% | [5] -10.9% | [6] -3.25%

COc1ccc(-c2cc(C)n(C3OC(CO)C(O)C(O)C3O)c(=S)c2C#N)cc1 (configuration not stated)
inactive: [1] 23.9% | [2] 8.15% | [3] -9.05% | [4] -19.1% | [5] -0.6% | [6] 13.7%

C=CC(C)(C)NC(C(=O)N1CCC[C@H]1c1nc(-c2nc(C(=O)OCC=C(C)C)c(C)o2)c(C)o1)C(C)C (some centres not stated)
inactive: [1] -4.25% | [2] -10.7% | [3] 15.6% | [4] -11.3% | [5] 3.05% | [6] -2.85%

CC(=O)c1ccc(N=Nc2ccc3nonc3c2N)cc1
inactive: [1] -22.5% | [2] -4.35% | [3] -20.6% | [4] -10.2% | [5] 5.25% | [6] -9.45%

CCOC(=O)C(CC(c1ccc2c(c1)OCO2)C(C(=O)OCC)[N+](=O)[O-])C(=O)OCC (configuration not stated)
inactive: [1] 61.2% | [2] 23.9% | [3] 58.6% | [4] 27.3% | [5] 15.6% | [6] 39.3%

COc1cc2c(cc1OC)C(=O)/C(=C/c1ccccc1)C2
inactive: [1] -16.4% | [2] -0.85% | [3] -6.4% | [4] 15.2% | [5] 36% | [6] 9.6%

CCCCN=Cc1ccc(Cl)cc1
inactive: [1] -2.65% | [2] -24.1% | [3] -32.1% | [4] 6.5% | [5] -19.9% | [6] -6%

O=C(NC1CCCCC1)c1ccccc1Cl
inactive: [1] 23.6% | [2] -9.75% | [3] -15.3% | [4] 24.2% | [5] -10.2% | [6] 10.3%

CC(=O)NC(=O)C(C(C)=O)c1ccccc1 (configuration not stated)
inactive: [1] -5.8% | [2] -0.25% | [3] -7.35% | [4] 12.8% | [5] -7.75% | [6] -10.9%

CC(C)OC(=O)/C=C/C(=O)OC(C)C (tested in a mixture with another compound)
inactive: [1] -13.1% | [2] -6.9% | [3] -13.6% | [4] -20.4% | [5] -13.8% | [6] -23.1%

N#CC1(C2CC(=O)N(c3ccccc3)C2=O)CCCCC1=O (configuration not stated)
inactive: [1] 10.4% | [2] -21.7% | [3] 26.5% | [4] -3.1% | [5] 2% | [6] -6.7%

Cc1ccc(S(=O)(=O)OCC2COC(C(C)C)OC2)cc1 (configuration not stated)
inactive: [1] 5.45% | [2] -2.95% | [3] 9.3% | [4] 2.15% | [5] 48% | [6] -1.25%

COc1cc2cccc(NC(=O)c3cc(OC)c(OC)c(OC)c3Br)c2cc1OC
inactive: [1] 31.4% | [2] 12.4% | [3] 16.6% | [4] 19.6% | [5] 44.5% | [6] 20.7%

CC(O)CCNc1nnc2c3ccccc3n(C)c2n1 (configuration not stated)
inactive: [1] 5.95% | [2] 0.65% | [3] 0.1% | [4] 44.2% | [5] 5.3% | [6] -16.2%

COC(=O)/C=C(\C)CC(O)/C=C(\C)CCC=C(C)C (configuration not stated)
active: [3] 75.1%
inactive: [1] 21.1% | [2] 49.1% | [4] 12.8% | [5] 60.5% | [6] -23.1%

COP(=O)(O)OP(=O)(O)OC
inactive: [1] 1.2% | [2] -29.5% | [3] 25.2% | [4] 6.35% | [5] 13.8% | [6] 16.8%

N#CC1(OC2OC(CO)C(O)C(O)C2O)C=CCC1 (configuration not stated)
inactive: [1] 8.1% | [2] -33% | [3] 4.45% | [4] -7.45% | [5] -12.9% | [6] -3.05%

Clc1cccc2nc(-c3ccccn3)n(CCc3ccncc3)c12
inactive: [2] 51.1% | [4] 60.6%
active: [1] 90% | [3] 84.7% | [5] 74.7% | [6] 86.2%

Cc1ccc(S(=O)(=O)Nc2ccc3ncsc3c2[N+](=O)[O-])cc1
active: [1] 97.2% | [2] 98.7% | [3] 98.3% | [4] 98.2% | [5] 98% | [6] 98%

CC(=O)CC(=O)NCCCN1CCCCC1
inactive: [1] -28.7% | [2] -52.1% | [3] -30.4% | [4] -5.1% | [5] -34.4% | [6] -33.4%

CN1CCCC1
inactive: [1] 2.05% | [2] 8.8% | [3] -2.15% | [4] 1.1% | [5] 16.6% | [6] -8.2%

CN(C)S(=O)(=O)C(C(=O)Nc1ccccc1)c1ccccc1 (configuration not stated)
inactive: [1] -1.15% | [2] 13.8% | [3] 3% | [4] -34.7% | [5] -5.95% | [6] -10.5%

C=C1C(=O)O[C@H]2C[C@@H]1C(=O)C/C(C)=C/CC/C(C)=C/CC[C@@]2(C)OCSC
inactive: [1] 18.9% | [2] -5% | [3] 39% | [4] 26.9% | [5] 9.85% | [6] 13.7%

CC(=O)Oc1ccccc1C#CC(=O)O
inactive: [1] 17.3% | [2] 25.6% | [3] 34% | [4] -1.2% | [5] -0.7% | [6] 15.4%

NC(C(F)(F)F)(C(F)(F)F)P(=O)(Cc1ccccc1)Cc1ccccc1
inactive: [1] -8.35% | [2] -47.4% | [3] -18.7% | [4] -13.8% | [5] -23.1% | [6] 7.85%

Cc1cccc2c1-c1c(C)cccc1C(Cl)S(=O)(=O)C2 (configuration not stated)
inactive: [1] 1.25% | [2] -4.6% | [3] -9.05% | [4] 4.55% | [5] 6.85% | [6] -1.65%

N#C/C(=C\c1ccc(F)cc1)C(=O)O
inactive: [1] 13.2% | [2] 0.8% | [3] -7.9% | [4] 4.2% | [5] 8.5% | [6] 18.4%

O=CC(=O)c1ccc(Br)cc1
inactive: [1] 13.7% | [2] 19.2% | [3] 13.2% | [4] -1.05% | [5] -7.15% | [6] 19.4%

CCOC(=O)c1[nH]c2nc(N)ncc2c(=O)c1C
inactive: [1] -0.15% | [2] -0.95% | [3] -0.15% | [4] 43.6% | [5] 12.8% | [6] 11.7%

CCCCCCCCCCCCSC(=O)Nc1ccc(C(=O)OCC)cc1
inactive: [1] 24.9% | [2] 3.3% | [3] 12.7% | [4] -39.2% | [5] -2.55% | [6] 20.9%

CC1(C)CC2(C)OC3(C)CC(C)(C)OC3(C)OC2(C)O1 (configuration not stated)
inactive: [1] 0.05% | [2] 6.45% | [3] 8.55% | [4] -34.2% | [5] 22.4% | [6] -10.3%

CCOC(=O)COc1cc(C)c2ccc(=O)oc2c1
inactive: [1] 3.9% | [2] -1.35% | [3] 10.8% | [4] 8.45% | [5] 6.4% | [6] 29.1%

CCOC(=O)C(C)(C)/C=C\C(Cl)=C(Cl)Cl
inactive: [1] 4.1% | [2] 4.2% | [3] 8.75% | [4] 4.25% | [5] 19.2% | [6] -34.5%

CC(C)c1sc([S-])n[n+]1-c1ccccc1
inactive: [1] 10.2% | [2] -0.65% | [3] -9.5% | [4] -15.4% | [5] -4.3% | [6] 7%

C(=N\N1CCN(/N=C/c2ccc(OCc3ccccc3)cc2)CC1)/c1ccc(OCc2ccccc2)cc1
inactive: [1] -12.6% | [2] -3.95% | [3] 7.65% | [4] -19.4% | [5] 0.2% | [6] -16.8%
